Measured values as given in PubChem BioAssay (NCI).
Compounds without any hit were thinned out: in the full panel of roughly 83,000, 20% have a hit.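 Note: values are percent growth. 100 is the growth of untreated cells, values between 100 and 0 indicate rising inhibition; between -100 and 0 indicates cell death.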 Active and inactive are the calls of the source. How the source made its calls: active means growth percent below 10; inactive means the rest.

Legend:
Experiment in all cases: NCI-60 one-dose screen, 48 h (100 = growth as untreated, 0 = no growth, -100 = all killed)
Settings in all cases: 10 µM unless noted
[1] = system: DU-145 prostate
[2] = system: K-562 leukemia
[3] = system: MALME-3M melanoma
[4] = system: MDA-MB-231 breast
[5] = system: RXF 393 renal
[6] = system: SF-268 CNS
[7] = system: SF-295 CNS
[8] = system: SF-539 CNS
[9] = system: UACC-257 melanoma
[10] = system: M14 melanoma

Measured: growth

COC(=O)[C@@]12CC[C@@H](C)[C@]3(C[C@@H](c4ccoc4)OC3=O)[C@H]1CC[C@@H]1O[C@@]12C
inactive: [1] 104% | [2] 113% | [3] 101% | [4] 108% | [5] 118% | [6] 95% | [7] 100% | [8] 105% | [9] 99.6% | [10] 99.8%

CCN(CC)c1ccc2c(c1)OS(=O)(=O)N=C2
inactive: [1] 108% | [2] 101% | [3] 98.1% | [4] 134% | [5] 119% | [6] 97.7% | [7] 99.4% | [8] 99.9% | [9] 103% | [10] 98.6%

C[C@@H](Oc1cc(-c2cnn(C3CC4(CNC4)C3)c2)cnc1N)c1c(Cl)ccc(F)c1Cl
inactive: [1] 46.6% | [3] 48.5% | [4] 37.9% | [5] 21.7% | [6] 39.6% | [7] 24.5% | [8] 28.9% | [10] 30.2%
active: [2] 5.12% | [9] 8.56%

CCOC(=O)c1sc(NC(=O)CN2CCC(Cc3ccccc3)CC2)nc1C
inactive: [1] 102% | [2] 93.9% | [3] 82.4% | [4] 119% | [5] 111% | [6] 106% | [7] 42.3% | [8] 106% | [9] 127% | [10] 101%

C[C@@H](Oc1cc(-c2cnn(C3CC4(CCCNC4)C3)c2)cnc1N)c1c(Cl)ccc(F)c1Cl (stereo not given in full)
inactive: [1] 36.7% | [6] 23% | [7] 14.4% | [8] 11.2%
active: [2] 0.205% | [3] -64.7% | [4] 2.82% | [5] -9.61% | [9] -87.2% | [10] -59.5%

NC(=O)c1nc2c([nH]c1=O)CCCC2
inactive: [1] 108% | [2] 92.2% | [3] 101% | [4] 118% | [5] 97.6% | [6] 101% | [7] 103% | [8] 96.6% | [9] 109% | [10] 122%

O=C1/C(=C/c2ccc(Cl)cc2)CN(Cc2cn(CCCNc3ccnc4cc(Cl)ccc34)nn2)C/C1=C\c1ccc(Cl)cc1
active: [1] -11.6% | [2] 0.972% | [3] -64.6% | [4] -58.4% | [5] -97.6% | [6] -84.7% | [7] -56.1% | [8] -91.5% | [9] -69.4% | [10] -64.9%

Cc1cccc2c(=O)c3c(sc12)c(NCCCN)nc1ccccc13
active: [1] -19.8% | [2] -34.6% | [4] -32.4% | [10] -19.7%
inactive: [3] 13.9% | [5] 31.5% | [6] 46.2% | [7] 68% | [8] 38.4% | [9] 81.9%

COc1ccc(S(=O)(=O)ON=C2C=C(C)C(=O)C(C)=C2)cc1
inactive: [1] 101% | [2] 48.7% | [3] 102% | [4] 62.5% | [5] 81.6% | [6] 92.6% | [7] 93% | [8] 94% | [9] 98.6% | [10] 99.9%

COc1cc(/C=N/NC(=O)c2cnn3c2NC(c2ccccc2)C3)cc(OC)c1OC (stereo not given)
inactive: [1] 90.8% | [2] 31.6% | [3] 65.2% | [4] 67.1% | [5] 87.7% | [6] 81.4% | [7] 53.1% | [8] 68.1% | [9] 86.5% | [10] 50.3%

O=C(Nc1ccc(Cl)c(Cl)c1)OCn1ncc2ccc([N+](=O)[O-])cc21
inactive: [1] 108% | [2] 88% | [3] 78.5% | [4] 75.7% | [5] 83.2% | [6] 82.3% | [7] 88.4% | [8] 78.1% | [9] 90.2% | [10] 94.7%

COc1ccc(OC2=CC(=O)c3ccc(C)nc3C2=O)cc1
inactive: [1] 102% | [2] 43.5% | [3] 128% | [4] 90.1% | [5] 88.9% | [6] 79.2% | [7] 96.8% | [8] 89.6% | [9] 93.8% | [10] 87.3%

Clc1ccc(C2=NN(c3ccccc3)[C@H](c3cn(-c4ccccc4)nc3-c3ccccc3)C2)cc1
inactive: [1] 119% | [2] 111% | [3] 103% | [4] 96.6% | [5] 106% | [6] 109% | [7] 108% | [8] 107% | [9] 92.2% | [10] 109%

O=C1OCC2=C1C(c1ccc3c(c1)OCO3)CC(=O)N2c1cccc(Cl)c1 (stereo not given)
inactive: [1] 107% | [2] 102% | [3] 88.4% | [4] 101% | [5] 96.5% | [6] 110% | [7] 96% | [8] 104% | [9] 104% | [10] 121%

COc1ccc(-c2[nH]ncc2Nc2cc(OC)c(OC)c(OC)c2)cc1
inactive: [1] 46.5% | [2] 57.2% | [3] 44.1% | [4] 53.3% | [5] 20.5% | [6] 53.1% | [7] 13% | [9] 66.5% | [10] 31.1%
active: [8] 1.83%

Cc1cc(=O)oc2c1ccc1oc(C(=O)c3ccccc3)c(C)c12
inactive: [1] 98.5% | [2] 49.2% | [3] 113% | [4] 76.3% | [5] 99.8% | [6] 122% | [7] 55.8% | [8] 92.5% | [9] 100% | [10] 77.2%

O=c1oc2ccccc2cc1-c1csc(N=Nc2c(O)[nH]c3ccc(Br)cc23)n1
inactive: [1] 109% | [2] 111% | [3] 99% | [4] 95.6% | [5] 115% | [6] 101% | [7] 101% | [8] 99.5% | [9] 97.3% | [10] 105%

Cc1ccc(C2SCC(=O)N2NC(=O)c2[nH]c3ccc(F)cc3c2-c2ccccc2)cc1 (stereo not given)
inactive: [1] 106% | [2] 75.8% | [3] 91.6% | [4] 86.4% | [5] 78.7% | [6] 93.4% | [7] 92.4% | [8] 97.6% | [9] 86.9% | [10] 109%

COc1ccc(/C=C2\SC(=O)N(CN3CCN(c4cc5c(cc4F)c(=O)c(C(=O)O)cn5C4CC4)CC3)C2=O)cc1
inactive: [1] 109% | [2] 114% | [3] 97.6% | [4] 106% | [5] 108% | [6] 99% | [7] 99.6% | [8] 107% | [9] 96.7% | [10] 88.6%

CCCCC(O)Cn1ncc(C(=O)OCC)c1NC(=O)NCc1ccccc1C(F)(F)F (stereo not given)
inactive: [1] 102% | [2] 71.8% | [3] 93.2% | [4] 92.2% | [5] 106% | [6] 97.7% | [7] 94.3% | [8] 95.9% | [9] 93.7% | [10] 95.2%

CCCCCCCCCCCCCCNc1nc(CO)ncc1-c1ccc(C(F)(F)F)cc1
inactive: [1] 103% | [2] 99.6% | [3] 91.8% | [4] 118% | [5] 99.8% | [6] 91.8% | [7] 97% | [8] 95.6% | [9] 94.7% | [10] 99.8%

COc1ccc(/C=C(\C#N)c2cc3ccccc3n2C)cc1
inactive: [3] 60.8% | [4] 31% | [6] 47.5% | [9] 72.6%
active: [1] 2.99% | [2] 7.26% | [5] -6.28% | [7] 9.9% | [8] -15.9% | [10] 6.61%

COc1ccc(-c2c3c(N)c4c(nc3nc3c2c(C)nn3-c2ccccc2)CCCC4)cc1
inactive: [1] 80.4% | [2] 11.9% | [3] 113% | [4] 76.1% | [5] 84.2% | [6] 86% | [7] 84.9% | [8] 91.8% | [9] 108% | [10] 87.9%

O=C1CCC(N2C(=O)c3cccc(NCCOCCOCCNC(=O)c4cc5c(o4)C(=O)c4ccccc4C5=O)c3C2=O)C(=O)N1 (stereo not given)
active: [1] -97.8% | [2] 8.5% | [3] -95.2% | [4] -2.36% | [5] -39.5% | [6] -12.2% | [7] -93.9% | [8] -95.2% | [9] -82.5% | [10] -66.4%

COc1ccc(-c2csc3c2-n2cccc2C3=O)cc1O
inactive: [3] 66.2% | [4] 13.2% | [5] 31.3% | [6] 13% | [8] 15.6% | [9] 43.8%
active: [1] -23.5% | [2] 5.65% | [7] -31.7% | [10] -18.5%

COc1ccc(/C=C2\CN(Cc3cn(CCCNc4ccnc5cc(Cl)ccc45)nn3)C/C(=C\c3ccc(OC)cc3)C2=O)cc1
inactive: [1] 40.2% | [2] 63.2% | [3] 98.4% | [4] 52.6% | [5] 27.7% | [6] 45.5% | [7] 72.6% | [8] 78.1% | [9] 56% | [10] 70.8%

CCCN(CCC)c1ccc(/C=C/c2ccc3cc(OCC)ccc3n2)cc1
inactive: [1] 91.6% | [2] 72.9% | [3] 88% | [4] 109% | [5] 81.6% | [6] 90.7% | [7] 91.9% | [8] 90.7% | [9] 84.3% | [10] 86.4%
